About 3,300 (8.5%) of roughly 39,000 compounds were called active. The entries come from a sample that favours actives as a whole.
What follows are compounds tested on HepG2 (assay: cytotoxicity call (relative viability < 0.9)). Conditions: 10 µM.
With `CC(C)NC(=O)Nc1ccc2c(c1)CC(=O)N([C@@H](C)CO)C[C@H](C)[C@@H](CN(C)S(=O)(=O)c1ccc(Cl)cc1)O2` the cytotoxicity call was “inactive”.
`COc1ccc(C#Cc2cnc3c(c2)C(=O)N([C@@H](C)CO)C[C@H](C)[C@H](CN(C)C(=O)CC2CC2)O3)cc1` was tested, and the cytotoxicity call was “inactive”.
`C[C@@H]1CN([C@@H](C)CO)C(=O)c2cccc(NC(=O)Nc3ccc(C(F)(F)F)cc3)c2O[C@@H]1CN(C)S(=O)(=O)c1ccc(Cl)cc1` was tested, and the cytotoxicity call was “inactive”.
With `C[C@H](CO)N1C[C@H](C)[C@H](CN(C)Cc2ccc(C(F)(F)F)cc2)Oc2c(NC(=O)C3CCCCC3)cccc2C1=O` the cytotoxicity call was “inactive”.
With `O=C(N[C@@H](c1ccccc1)c1ccc2ccccc2n1)C1CCN(C(=O)NC(c2ccccc2)c2ccccc2)CC1` the cytotoxicity call was “inactive”.
`C[C@@H]1CCCCO[C@H](CN(C)S(=O)(=O)c2ccccc2)[C@@H](C)CN([C@H](C)CO)C(=O)c2cc(NC(=O)Nc3ccc(C(F)(F)F)cc3)ccc2O1` was tested, and the cytotoxicity call was “active”.
`COc1cccc(S(=O)(=O)N2C[C@H](O)COC[C@@H]3O[C@H](CC(=O)N4CCN(c5ccccc5)CC4)CC[C@H]32)c1` was tested, and the cytotoxicity call was “inactive”.
For `CCCNC(=O)N[C@@H]1CC[C@@H](CC(=O)N2CCN(C)CC2)O[C@@H]1CO`, the cytotoxicity call was “inactive”.
For `C[C@H](CO)N1C[C@H](C)[C@H](CN(C)Cc2ccc(C(=O)Nc3ccccc3N)cc2)Oc2c(NC(=O)C3CCCCC3)cccc2C1=O`, the cytotoxicity call was “inactive”.
For `C[C@@H]1CN([C@H](C)CO)C(=O)c2cccc(NC(=O)Nc3cccc4ccccc34)c2O[C@@H]1CN(C)Cc1ccc(C(=O)Nc2ccccc2N)cc1`, the cytotoxicity call was “inactive”.
In the case of `C[C@H](CO)N1C[C@H](C)[C@@H](CN(C)S(C)(=O)=O)Oc2ccc(NS(=O)(=O)c3ccc(F)cc3)cc2C1=O`, the cytotoxicity call is reported as “inactive”.
For `CN1CCC(=C2c3ccccc3CCc3sccc32)CC1.O=C(O)CC(O)C(=O)O`, the cytotoxicity call was “inactive”.
For `Cc1noc(C)c1NC(=O)N(C)C[C@@H]1Oc2ccc(NC(=O)c3ccncc3)cc2CC(=O)N([C@@H](C)CO)C[C@H]1C`, the cytotoxicity call was “inactive”.
For `CCCN(C)C[C@@H]1OCCCC[C@@H](C)Oc2ccc(NC(=O)C3CCCCC3)cc2C(=O)N([C@@H](C)CO)C[C@@H]1C`, the cytotoxicity call was “inactive”.
In the case of `COc1cc(OC)c(S(=O)(=O)N(C)Cc2ccccc2)cc1S(=O)(=O)N(C)Cc1ccccc1`, the cytotoxicity call is reported as “inactive”.
For `C[C@H]1CN([C@@H](C)CO)C(=O)Cc2cc(NC(=O)CCCCCC(=O)Nc3ccccc3N)ccc2O[C@H]1CN(C)C(=O)Nc1cccc2ccccc12`, the cytotoxicity call was “inactive”.
`C[C@@H]1CCCCO[C@@H](CN(C)CC2CCCCC2)[C@H](C)CN([C@H](C)CO)C(=O)c2cc(NC(=O)Nc3ccc(F)cc3)ccc2O1` was tested, and the cytotoxicity call was “active”.
With `C[C@@H]1CN([C@@H](C)CO)C(=O)Cc2cc(NS(=O)(=O)c3cccs3)ccc2O[C@H]1CN(C)Cc1ccncc1` the cytotoxicity call was “inactive”.
In the case of `C[C@@H]1CN([C@H](C)CO)S(=O)(=O)c2ccc(C#Cc3cccnc3)cc2O[C@H]1CN(C)C(=O)Nc1ccc2c(c1)OCO2`, the cytotoxicity call is reported as “inactive”.
In the case of `CC(C)(C(=O)O)c1ccc([C@@H](O)CCCN2CCC(C(O)(c3ccccc3)c3ccccc3)CC2)cc1`, the cytotoxicity call is reported as “inactive”.
In the case of `CCS(=O)(=O)N1CCO[C@]2(COCCN(c3cncnc3)C2)C1`, the cytotoxicity call is reported as “inactive”.
In the case of `C[C@@H]1CCCCO[C@H](CN(C)C(=O)Nc2ccc3c(c2)OCO3)[C@H](C)CN([C@H](C)CO)C(=O)c2cc(NC(=O)Nc3ccccc3)ccc2O1`, the cytotoxicity call is reported as “inactive”.
In the case of `C[C@H](CO)N1C[C@H](C)[C@@H](CN(C)Cc2ccc3c(c2)OCO3)OCCCC[C@H](C)Oc2ccc(NC(=O)Nc3ccccc3)cc2C1=O`, the cytotoxicity call is reported as “inactive”.
With `C[C@@H]1CN([C@@H](C)CO)C(=O)c2cccc(NC(=O)CCCCCC(=O)Nc3ccccc3N)c2O[C@H]1CN(C)Cc1ccc(C(F)(F)F)cc1` the cytotoxicity call was “inactive”.
`C[C@@H]1CCCCO[C@@H](CN(C)C(=O)Nc2ccccc2)[C@H](C)CN([C@@H](C)CO)C(=O)c2cc(NS(=O)(=O)c3ccc(F)cc3)ccc2O1` was tested, and the cytotoxicity call was “inactive”.
In the case of `COc1ccc(S(=O)(=O)N(C)C[C@@H]2Oc3c(NC(=O)c4ccncc4)cccc3C(=O)N([C@@H](C)CO)C[C@@H]2C)cc1`, the cytotoxicity call is reported as “inactive”.
In the case of `COc1ccc(S(=O)(=O)Nc2ccc3c(c2)CC(=O)N([C@H](C)CO)C[C@@H](C)[C@H](CN(C)Cc2ccc(Oc4ccccc4)cc2)O3)cc1`, the cytotoxicity call is reported as “active”.
For `C[C@@H]1CCCCO[C@H](CN(C)S(=O)(=O)c2ccc(Cl)cc2)[C@@H](C)CN([C@@H](C)CO)C(=O)c2cc(NS(=O)(=O)c3ccc(F)cc3)ccc2O1`, the cytotoxicity call was “inactive”.
With `COCC(=O)N(C)C[C@H]1Oc2cc(C#Cc3ccccc3)ccc2S(=O)(=O)N([C@H](C)CO)C[C@H]1C` the cytotoxicity call was “inactive”.
In the case of `C[C@H]1CN([C@@H](C)CO)C(=O)Cc2cc(NC(=O)Nc3ccc(F)cc3)ccc2O[C@@H]1CN(C)CC1CCCCC1`, the cytotoxicity call is reported as “active”.
For `CCCCc1ccc(CC(=O)O)cc1`, the cytotoxicity call was “active”.
`OCc1ccc(O)cc1` was tested, and the cytotoxicity call was “inactive”.
For `CC(C)CS(=O)(=O)N1C[C@H]2C[C@H](C(=O)N3CCOCC3)[C@@H](C1)O2`, the cytotoxicity call was “inactive”.
With `COCC(=O)N[C@@H]1C=C[C@H](CC(=O)N2CCCCC2)O[C@@H]1CO` the cytotoxicity call was “inactive”.
In the case of `COc1ccccc1CNC(=O)C[C@@H]1C[C@H]2c3cc(NC(=O)c4ccc5c(c4)OCO5)ccc3O[C@H]2[C@H](CO)O1`, the cytotoxicity call is reported as “inactive”.
With `C[C@@H]1CN([C@@H](C)CO)C(=O)Cc2cc(NC(=O)Nc3ccc4c(c3)OCO4)ccc2O[C@H]1CN(C)S(C)(=O)=O` the cytotoxicity call was “inactive”.
For `C[C@@H]1CCCCO[C@@H](CN(C)C(=O)Nc2ccc(C(F)(F)F)cc2)[C@H](C)CN([C@H](C)CO)C(=O)c2cc(NS(=O)(=O)c3ccc(Cl)cc3)ccc2O1`, the cytotoxicity call was “inactive”.
In the case of `O=C(C[C@@H]1C[C@H]2c3cc(NS(=O)(=O)c4ccc(F)cc4)ccc3O[C@H]2[C@H](CO)O1)NCc1ccccc1`, the cytotoxicity call is reported as “inactive”.
`Cc1ccc(S(=O)(=O)Nc2ccc3c(c2)C(=O)N([C@@H](C)CO)C[C@@H](C)[C@@H](CN(C)C(=O)C2CCCCC2)OCCCC[C@H](C)O3)cc1` was tested, and the cytotoxicity call was “inactive”.
With `NNC(=O)c1ccccc1O` the cytotoxicity call was “inactive”.
For `C[C@H](CO)N1C[C@H](C)[C@H](CN(C)Cc2cccc(C(F)(F)F)c2)Oc2ncc(/C=C/c3ccccc3)cc2C1=O`, the cytotoxicity call was “active”.
For `C[C@@H]1CN([C@@H](C)CO)S(=O)(=O)c2ccc(C#Cc3ccccc3F)cc2O[C@H]1CN(C)C(=O)Cc1cccnc1`, the cytotoxicity call was “inactive”.
In the case of `Cc1noc(C)c1S(=O)(=O)N(C)C[C@@H]1Oc2ccc(N(C)C)cc2CC(=O)N([C@@H](C)CO)C[C@H]1C`, the cytotoxicity call is reported as “inactive”.
With `CCN(CC)c1ccc(N2CC=C[C@@]34O[C@@H]5/C=C\CCCOC(=O)[C@@H]5[C@H]3C(=O)N([C@@H](C)CO)[C@@H]4C2=O)cc1` the cytotoxicity call was “inactive”.
For `Cc1noc(C)c1S(=O)(=O)Nc1ccc2c(c1)CC(=O)N([C@@H](C)CO)C[C@@H](C)[C@@H](CN(C)C(=O)NC1CCCCC1)O2`, the cytotoxicity call was “inactive”.
In the case of `COc1ccc(NC(=O)Nc2ccc3c(c2)C(=O)N([C@@H](C)CO)C[C@@H](C)[C@H](CN(C)S(C)(=O)=O)O3)cc1`, the cytotoxicity call is reported as “inactive”.
With `C=CCC[C@H](Cc1ccc(F)cc1)C(=O)OC[C@@H](NC(=O)[C@@H](CC=C)CC(=O)N(CCO)Cc1ccccc1)c1ccccc1` the cytotoxicity call was “inactive”.
With `C[C@@H]1CN([C@H](C)CO)C(=O)c2cc(/C=C/c3ccccc3)cnc2O[C@@H]1CN(C)C(=O)Nc1ccc(C(F)(F)F)cc1` the cytotoxicity call was “active”.
With `C[C@@H]1CN([C@H](C)CO)C(=O)c2cc(NS(=O)(=O)c3cn(C)cn3)ccc2O[C@@H]1CN(C)C(=O)Nc1ccccc1` the cytotoxicity call was “inactive”.
With `COc1cccc(S(=O)(=O)N(C)C[C@H]2Oc3ncc(C#CCC(C)C)cc3C(=O)N([C@@H](C)CO)C[C@@H]2C)c1` the cytotoxicity call was “inactive”.
In the case of `CC(C)NC(=O)Nc1ccc2c(c1)C(=O)N([C@@H](C)CO)C[C@H](C)[C@@H](CN(C)C(=O)Nc1ccc(F)cc1)OCCCC[C@@H](C)O2`, the cytotoxicity call is reported as “inactive”.
For `C[C@H](CO)N1C[C@H](C)[C@@H](CN(C)S(=O)(=O)c2ccccc2)OCCCC[C@H](C)Oc2ccc(NC(=O)Nc3ccc(F)cc3)cc2C1=O`, the cytotoxicity call was “inactive”.
In the case of `CC1(C)C[C@H](c2nc(-c3ccccc3)cs2)CCS1`, the cytotoxicity call is reported as “active”.
`C[C@@H]1CN([C@@H](C)CO)C(=O)c2cc(NS(=O)(=O)c3ccc(Cl)cc3)ccc2O[C@@H]1CN(C)Cc1ccc(C(=O)Nc2ccccc2N)cc1` was tested, and the cytotoxicity call was “active”.
For `C[C@H](CO)N1C[C@H](C)[C@@H](CN(C)CC2CC2)Oc2ccc(NS(=O)(=O)c3cccs3)cc2CC1=O`, the cytotoxicity call was “inactive”.
For `COc1ccc(S(=O)(=O)N(C)C[C@@H]2OCCCC[C@H](C)Oc3ccc(NC(=O)Nc4ccc(C(F)(F)F)cc4)cc3C(=O)N([C@@H](C)CO)C[C@H]2C)cc1`, the cytotoxicity call was “inactive”.
`CC(C)C[C@H](N)C(=O)N[C@@H](C)C(=O)O` was tested, and the cytotoxicity call was “active”.
`COc1ccc(NC(=O)Nc2ccc3c(c2)C(=O)N([C@H](C)CO)C[C@H](C)[C@H](CN(C)C(=O)Nc2ccc(C(F)(F)F)cc2)O3)cc1` was tested, and the cytotoxicity call was “inactive”.

From the antibiotic and cytotoxicity screens of Wong et al. (2023)
